# Rows were chosen to be rich in hits. Some 2.7% of all compounds tested hit in one or more screens of this group.
# GALC G270D act = enhancers of human galactocerebrosidase G270D mutant activity in cells | P54803 | 145M-Twi-hGALC-G270D cells, HMU-beta-Gal fluorescence, 48 h | Potency, µM (highest dose often 57.5 µM), actives largely listed as activators | 45,000 compounds, 0.1% hits; also: 0% is about no effect; nearly all actives have a fitted effect of over 65% in size
#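 qHTS, 1536-well; 145M-Twi-hGALC-G270D cells (WT line also made) in DMEM/F12 + 10% FBS; compound incubation on live cells; HMU-β-gal 0.1 mM final, pH 5.2, NaTC; carbonate stop; fluorescence increase = enhanced residual activity.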
# NTMT1 inhibitor = inhibitors of human N-terminal methyltransferase NTMT1. Q9BV86. 59,000 compounds, 2.5% hits. Potency, µM (highest dose often 114 µM), for the others: at the highest dose activity change, negative = inhibition, most hits filed as inhibitors. NTMT1 MTase-Glo SAH luminescence, purified enzyme;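 also: plate controls were DMSO vehicle for no effect and no enzyme for full effect; nearly all actives have a fitted effect of over 65% in size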
# Target sequence (Q9BV86 whole entry, looked up): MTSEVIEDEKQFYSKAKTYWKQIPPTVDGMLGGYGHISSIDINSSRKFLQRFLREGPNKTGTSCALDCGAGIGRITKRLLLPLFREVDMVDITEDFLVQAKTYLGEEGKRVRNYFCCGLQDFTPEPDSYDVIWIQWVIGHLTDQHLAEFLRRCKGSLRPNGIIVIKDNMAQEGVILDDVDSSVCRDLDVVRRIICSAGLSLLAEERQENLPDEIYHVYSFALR
# HTT-AS promoter = HTT-AS promoter activation; HEK293 HTT-AS promoter firefly luciferase reporter, 24 h; response scale: percent change from vehicle, -100% = no light; AID 1508624; Potency, µM (doses to about 57.5 µM), for the others: top-dose activity change, positive = activation, hits mostly activators; 48,000 compounds, 0.24% hits; also: nearly all actives have a fitted effect of over 55% in size
#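 Firefly luciferase readout (Dual-Glo, 10 min RT) after 24 h, 37 °C compound exposure (final up to 57.5 uM) of HEK293 reporter cells cultured 24 h beforehand; PTC124 at 50 uM final as control inhibitor; activity scaled vehicle 0%, zero RLU -100%.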
# HTT prom inh = inhibitors of huntingtin promoter activity. HEK293 HTT promoter firefly luciferase reporter, 24 h. Potency, µM (titrated, usually from 57.5 µM), inactives show at the highest dose activity change, negative = inhibition, usual class: inhibitors. 48,000 compounds, 0.93% hits. AID 1508623; also: nearly all actives have a fitted effect of over 50% in size
#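 HEK293 Fluc reporter, 2,500 cells/well, 24 h pre-culture; cpds up to 57.5 uM final, 24 h 37 degrees C; Dual-Glo, 10 min RT; normalized vehicle = 0%, zero RLU = -100%.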
# * hit, by the source's call; i = inactive; u = inconclusive; x = no result given; ! = repeats disagree; [ ] = dose if it differs, or a comment. Calls follow the shape of the dose curve; as a rule, active = well fitted curve in the direction sought with a large enough effect; inconclusive = small, poorly fitted or top-dose-only effect, or another doubt; inactive = no such curve, though single readings can be large; an effect the other way counts as inactive or inconclusive. Potency is read from the fitted curve at half-maximal effect.
SMILES,GALC G270D act,NTMT1 inhibitor,HTT-AS promoter,HTT prom inh
O=c1[nH]c2ccccc2n1CCN1CCN(c2cccc(C(F)(F)F)c2)CC1,x,-1.3%[57.5 µM],x,x
Nc1ccc(O)c([N+](=O)[O-])c1,i,35.5µM*,u,8.5%[116 µM]
Cn1nnc2c(N3CCN(c4cccc(C(F)(F)F)c4)CC3)ncnc21,i,4.4%,-22.1%,u
Cc1ccsc1/C=C/C1=NCCCN1C,i,12.6µM*,2.1%,8.0%
CC1(C)CCCC2(C)C(CO)C3CCC2C31 (stereo unspecified),x,-7.5%[57.5 µM],x,x
Cc1cc(C=CC#N)cc(C)c1Nc1nc(Nc2ccc3scnc3c2)c2[nH]cnc2n1,x,-14.6%,x,x
Cc1ccc(CNC(=O)c2ccc3c(c2)c(C)c(C)n3Cc2ccccc2)o1,i,22.4µM*,-19.1%,-10.6%
C=CC(=O)Nc1cc2c(Nc3ccc(F)c(Cl)c3)ncnc2cc1OCCCN1CCOCC1,i,11.2µM*!,-40.8%,-10.9%
CN(C(=O)c1cc2c(=O)n3ccccc3nc2n1C)c1ccccc1,i,u,5.62µM*,83.4%
NC[C@@](O)(c1ccc(Cl)cc1)c1ccc(-c2cn[nH]c2)cc1,x,11.2%,x,x
CCC(=C(c1ccc(OCCN2CCCC2)cc1)c1ccc(OCCN2CCCC2)cc1)c1ccccc1,x,-0.1%[57.5 µM],x,x
CC(C)c1nn2c(=O)cc(COC(=O)c3cccs3)nc2s1,i,10.8%,3.98µM*,46.8%
CCCN(c1ccccc1CC)S(=O)(=O)c1ccc2c(c1)CC(C)N2C(=O)C1CC1 (stereo unspecified),i,7.1%,-58.0%,22.4µM*
CC1CCN(S(=O)(=O)c2cc(C(=O)NCCc3ccccc3)n(C)c2)CC1,i,-17.4%,-23.9%,-28.3%
CN1CCN(c2ccc(NC(=O)c3cccs3)cn2)CC1,x,2.7%[57.5 µM],x,x
COc1ccc(NS(=O)(=O)c2ccc3[nH]c4c(c3c2)CCCC4)cc1OC,i,-16.9%,-47.3%,20µM*
CSc1ncc(C(=O)N2CCN(c3cccc(C(F)(F)F)c3)CC2)c(C)n1,i,17.8%,-26.8%,-15.6%
Cc1cccc(Cn2c(C)c(C)c3cc(C(=O)NCc4ccc(C)o4)ccc32)c1,i,-20.8%,-29.8%,u
Cc1oc2ncn(C)c(=O)c2c1C(=O)N1CCN(c2cccc(C(F)(F)F)c2)CC1,i,5.4%,-14.7%,0.0%
NC(=O)C1CCN(c2nc(-c3ccc(F)cc3)cs2)CC1,x,79.4µM*,x,x
COc1ccccc1CNc1ccc(S(=O)(=O)Nc2nccs2)cc1,x,1.5%,x,x
C[n+]1ccc(-c2c3nc(c(-c4cc[n+](C)cc4)c4ccc([nH]4)c(-c4cc[n+](C)cc4)c4nc(c(-c5cc[n+](C)cc5)c5ccc2[nH]5)C=C4)C=C3)cc1,x,14.1µM*,x,x
CS(=O)(=O)N1CCc2cc(C(=O)NCc3ccccc3)ccc21,i,5.5%,-9.0%,-5.7%
CC(=O)c1ccc(NC(=O)CCOc2ccccc2)cc1,i,-2.6%,u,46.5%
Cn1cc(-c2cnn3c(N)c(Br)c([C@H]4CCCNC4)nc23)cn1,x,-13.1%[57.5 µM],-31.0%,u
SMILES,GALC G270D act,NTMT1 inhibitor,HTT-AS promoter,HTT prom inh
CCCSc1ccc2nc(NC(=O)OC)[nH]c2c1,i,11.1%[57.5 µM],25.2%,-0.2%
CCCCCCC[N+](CC)(CC)CCCCc1ccc(Cl)cc1,i,u,-42.4%,u
CCOC(=O)c1ccc(NC(=O)CC2Nc3cc(C)c(C)cc3NC2=O)cc1 (stereo unspecified),i,0.2%,-89.9%,8.91µM*
CCOC(=O)C1CCN(C(=O)Cn2nc(CC)n3c(cc4sccc43)c2=O)CC1,i,-4.1%,-78.2%,2.82µM*
Cc1cccn2c(=O)c3cc(C(=O)NC(C)(C)C)n(C)c3nc12,i,u,19.5%,26.2%
CCCCCCNC(=O)CCc1c(C)nc2nc(-c3cc(OC)cc(OC)c3)nn2c1C,i,89.1µM*,-16.2%,-16.2%
CC1CCN(c2nc3ccc(C(=O)NCc4ccc(Cl)cc4)cc3s2)CC1,i,-19.3%,-78.7%,0.251µM*
CCS(=O)(=O)N1CCc2cc(C(=O)Nc3ccc(Br)cc3F)ccc21,i,89.1µM*,-17.4%,u
CCCCCCCCOc1ccccc1C(=O)Nc1ccc(C(=O)OCC[N+](C)(CC)CC)cc1,i,3.55µM*!,-24.6%,-16.7%
COc1ccc(CN2CCN(C(=O)CCNC(=O)c3ccc(C(C)(C)C)cc3)CC2)cc1,x,2.7%[57.5 µM],x,x
CC1CCN(S(=O)(=O)c2cc(C(=O)NCc3ccc(N(C)C)cc3)n(C)c2)CC1,i,89.1µM*,-30.0%,-25.6%
Cc1ccc(CCNC(=O)c2ccc3nc(N4CCC(C)CC4)sc3c2)cc1,i,0.6%,-73.1%,0.355µM*
COc1ccc(-c2oc3ncnc(N)c3c2-c2ccc(NC(=O)Nc3cc(C(F)(F)F)ccc3F)cc2)cc1,x,-10.4%,x,x
O=C(Nc1ccc(SC(F)F)cc1)c1cc(-c2ccc3c(c2)OCCO3)on1,i,7.0%,-63.8%,10µM*
CCCCN(C)C(=O)C1CCCN(c2ncnc3onc(C)c23)C1 (stereo unspecified),i,0.6%,-45.3%,1.78µM*
Cc1ccc(NS(=O)(=O)c2cccc(C(=O)Nc3nc(-c4ccccc4)cs3)c2)cc1,x,24.5%,x,x
Nc1ncnc2n[nH]c(Nc3ccc(F)cc3)c12,x,50.1µM*!,x,x
C=C(C(=O)O)C1CCC2(C)CCC(O)C(=C)C2C1 (stereo unspecified),x,10.6%[57.5 µM],x,x
COc1ccc(NC(=O)C2=C(C)NC(Nc3nc4ccccc4o3)=NC2c2ccccc2Br)cc1 (stereo unspecified),x,6.6%[57.5 µM],x,x
CC[C@H]1OC(=O)[C@H](C)[C@@H](O[C@H]2C[C@@](C)(OC)[C@@H](O)[C@H](C)O2)[C@H](C)[C@@H](O[C@@H]2O[C@H](C)C[C@H](N(C)C)[C@H]2O)[C@](C)(O)C[C@@H](C)/C(=N/OCOCCOC)[C@H](C)[C@@H](O)[C@]1(C)O,x,13.2%[57.5 µM],x,x
COc1ccc2cc1Oc1cc3c(cc1OC)CC[N+](C)(C)[C@H]3Cc1ccc(cc1)Oc1c(OC)c(OC)cc3c1[C@@H](C2)[N+](C)(C)CC3,i,12.6µM*,-3.9%,9.7%
COc1ccc(-c2noc(N3CCC(C(=O)Nc4cccc(C)c4C)CC3)n2)cc1,i,0.5%,-59.0%,2.82µM*
Cc1ccc2nc(N3CCN(C(=O)C4CC4)CC3)sc2c1,i,4.3%,u,43.7%
CCc1ccc(-c2cc3c(N4CCN(c5ccccc5)CC4)nccn3n2)cc1,i,79.4µM*,11.7%,-2.9%
CCCCNC(=O)CN1CCN(c2ncc(NC(=O)c3ccc(Cl)cc3)cc2C(=O)O)CC1,i,39.8µM*,-11.3%,-17.0%
C/C=C1/[C@H](O[C@@H]2O[C@H](CO)[C@@H](O)[C@H](O)[C@H]2O)OC=C(C(=O)OC)[C@H]1CC(=O)O[C@@H]1O[C@H](CO)[C@@H](O)[C@H](O)[C@H]1O,x,2.8%[12.6 µM],x,x
CC(=O)c1ccc(N2CCN(C(=O)Nc3ccc(C)cc3)CC2)cc1,i,-1.9%,-23.7%,u
Cc1cc(C(=O)C(=O)Nc2nnc(C(C)C)s2)c(C)n1-c1ccccc1,i,0.8%,-86.1%,6.31µM*

# Assay outcomes: PubChem, National Center for Advancing Translational Sciences (NCATS)
